Screens deposited in PubChem by National Center for Advancing Translational Sciences (NCATS).
Many of the other results were omitted from the sample, so hits are more common in it than they were.
nsP2pro inh – CHIKV nsP2 protease inhibition, primary qHTS; 31,000 tested, 1.1% active; Potency, µM (series often up to 24.9 µM), inactives show at the top dose activity change, negative = inhibition, usual class: inhibitors; FRET peptide cleavage, nsP2pro, fluorescence 1 h; also: nearly all actives have a fitted effect of over 60% in size
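Purified recombinant nsP2pro (150 nM final) in 10 mM Tris-HCl pH 8.0 with 0.01% Tween 20 was preincubated 15 min at room temperature with compound (7 concentrations, up to 25 uM). FRET peptide 2 substrate (2.5 uM final) was then added; fluorescence was read after 1 h.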
CHIKV nsP2 cell – inhibits CHIKV nsP2 protease in cells; shares compounds with nsP2pro inh; cell-based CHIKV nsP2 protease reporter assay; Potency, µM (titrated, usually from 51.1 µM), for inactives: top-dose activity change, negative = inhibition, most hits filed as inhibitors; 450 tested, 10% active; also: nearly all actives have a fitted effect of over 70% in size
Target sequence (Q8JUX6 220-798 limits assumed): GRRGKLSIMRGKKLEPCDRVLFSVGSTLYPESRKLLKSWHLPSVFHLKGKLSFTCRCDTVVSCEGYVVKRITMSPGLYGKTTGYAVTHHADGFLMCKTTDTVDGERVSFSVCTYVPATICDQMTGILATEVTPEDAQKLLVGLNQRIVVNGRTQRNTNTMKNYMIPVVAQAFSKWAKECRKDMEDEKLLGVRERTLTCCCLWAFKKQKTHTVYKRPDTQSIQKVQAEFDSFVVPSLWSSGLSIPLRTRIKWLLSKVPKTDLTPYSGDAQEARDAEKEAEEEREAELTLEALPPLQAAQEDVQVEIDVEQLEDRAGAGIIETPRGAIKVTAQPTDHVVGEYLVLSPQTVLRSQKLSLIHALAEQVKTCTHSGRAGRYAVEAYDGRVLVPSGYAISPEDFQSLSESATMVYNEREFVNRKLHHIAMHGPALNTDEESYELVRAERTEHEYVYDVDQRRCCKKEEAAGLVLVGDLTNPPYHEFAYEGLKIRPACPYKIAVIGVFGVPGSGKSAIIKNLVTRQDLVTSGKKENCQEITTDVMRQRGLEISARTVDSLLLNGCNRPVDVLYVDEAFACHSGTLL
CHIKV NSP2 FL – selectivity test for CHIKV nsP2 protease inhibitors: full-length NSP2; shares compounds with nsP2pro inh; Full-length CHIKV NSP2 protease enzymatic counterscreen; Potency, µM (highest dose often 50.7 µM), without a hit: top-dose activity change, negative = inhibition, actives largely listed as inhibitors; 410 tested, 39% active; AID 1964101; also: nearly all actives have a fitted effect of over 65% in size
Furin counterscr – selectivity counter-screen for CHIKV nsP2 protease inhibitors: human furin; 410 tested, 6% active; Potency, µM (series often up to 50.6 µM), without a hit: at the highest dose activity change, negative = inhibition, usual class: inhibitors; shares compounds with nsP2pro inh; Recombinant human furin enzymatic counterscreen, fluorogenic substrate
NS23 peptide cs – selectivity test for CHIKV nsP2 protease inhibitors: endogenous NS2/3 peptide | AID 1964103 | Purified CHIKV nsP2 protease, endogenous NS2/3 peptide cleavage | shares compounds with nsP2pro inh | 410 tested, 34% active | Potency, µM (top dose mostly 51 µM), without a hit: at the top dose activity change, negative = inhibition, most hits filed as inhibitors; also: nearly all actives have a fitted effect of over 55% in size
Papain counter – papain protease inhibition, counterscreen for nsP2pro inhibitors | purified papain protease activity, enzymatic inhibition | shares compounds with nsP2pro inh | Potency, µM (highest dose often 51 µM), for the others: at the highest dose activity change, negative = inhibition, usual class: inhibitors | 410 tested, 5% active
nsP2pro confirm – CHIKV nsP2 protease inhibition, confirmatory qHTS | shares compounds with nsP2pro inh | CHIKV nsP2 protease enzymatic activity, qHTS | Potency, µM (doses to about 25.5 µM), for inactives: at the highest dose activity change, negative = inhibition, most hits filed as inhibitors | 410 tested, 43% active | AID 1964105; also: nearly all actives have a fitted effect of over 75% in size
HCV NS3 counter – selectivity counter-screen for CHIKV nsP2 protease inhibitors: HCV NS3/4A. shares compounds with nsP2pro inh. HCV NS3/4A protease biochemical counterscreen. Potency, µM (doses to about 50.9 µM), hits mostly inhibitors. 410 tested, 20% active. AID 1964106; also: nearly all actives have a fitted effect of over 55% in size
Starred values were filed as active, the others as inactive; i = inactive; ? = inconclusive; / = no result given; [ ] = dose if it differs, or a comment. Calls follow the shape of the full dose curve. % is scaled to controls: 0 for no effect and ±100 for the full control effect; potency is read from the fitted curve at half-maximal effect.

SMILES	nsP2pro inh	CHIKV nsP2 cell	others
CC(C)C[C@H](NC(=O)OCc1ccccc1)C(=O)N[C@@H](CC1CCNC1=O)C(O)S(=O)(=O)O (stereo partly drawn)	-24%	/
C=C1C(=O)O[C@H]2C3=C(C)CCC[C@]3(C)C(=O)C[C@@H]12	?	?	CHIKV NSP2 FL=?;Furin counterscr=2%;NS23 peptide cs=?;Papain counter=?;nsP2pro confirm=?;HCV NS3 counter=i
CC(C)CCNC(=O)[C@H](CC(C)C)NC(=O)[C@H]1O[C@@H]1C(=O)O	-10%	/
Cc1cccc(C(=O)Nc2ccc(N3CCC(N4CCCCC4)CC3)c(C(=O)O)c2)c1	5µM*	11%	CHIKV NSP2 FL=4.6µM*;Furin counterscr=?;NS23 peptide cs=15µM*;Papain counter=-4%;nsP2pro confirm=7.1µM*;HCV NS3 counter=2.6µM*
O=S1(=O)N=C(Sc2cc(C(F)(F)F)cc(C(F)(F)F)c2)c2ccccc21	-2%	/
Cc1cccc(C(=O)N2C[C@H]3OC(=O)N(CCCN4CCOCC4)[C@H]3C2)c1	2%	/
Cc1cccc(N2CCN(S(=O)(=O)c3cc(C(=O)Nc4ccc(Oc5ccccc5)cc4)ccc3F)CC2C)c1 (stereo not drawn)	-13%	/
Brc1ccc(CN2CCc3nc(Nc4ccccc4)ncc3C2)s1	?	35%	CHIKV NSP2 FL=3%;Furin counterscr=-10%;NS23 peptide cs=2%;Papain counter=-14%;nsP2pro confirm=-5%;HCV NS3 counter=i
O=C1CC2(CCN(S(=O)(=O)c3cccs3)CC2)Oc2ccccc21	-6%	/
CC(=O)NCCNC(=O)C1CCCN(S(=O)(=O)c2ccccc2)CCC(=O)NCC1 (stereo not drawn)	-16%	/
C=C[C@H]1[C@H](O[C@@H]2O[C@H](CO)[C@@H](O)[C@H](O)[C@H]2O)OC=C(C(=O)OC)[C@H]1CCO	14%	/
CC1(C)OC(=O)CC(O)C2(C)C1CC(=O)C1(C)C2C(O)CC2(C)C(c3ccoc3)OC(=O)C3OC321 (stereo not drawn)	?	10%[17.6 µM]	CHIKV NSP2 FL=-19%[17.3 µM];Furin counterscr=-5%[17.3 µM];NS23 peptide cs=-10%[17.2 µM];Papain counter=-6%[17.2 µM];nsP2pro confirm=-16%[8.62 µM];HCV NS3 counter=i
C[N+](C)(C)C1CCC(CC2CCC([N+](C)(C)C)CC2)CC1 (stereo not drawn)	-2%	/
CCCC1(CO)CCCN(CC(=O)NC(C)(C)CC)C1 (stereo not drawn)	-5%	/
CCCC1CCN(C(=O)CC(c2ccc3c(c2)OCO3)c2c(O)cc(OC)cc2OC)C1 (stereo not drawn)	0%[39.2 µM]	/
CC#CC(=O)N1CCCC(C(=O)Nc2ccc(-c3cccc(OC)c3)cc2)C1 (stereo not drawn)	i	/
O=C(Nc1ccc2c(c1)N(C1CCCC1)C(=O)c1ccccc1S2)c1ccccc1F	-16%	/
CC(C)Oc1ccc(-c2c[nH]cc2CN(C)CCN)cc1	60%	/
COCc1c(Cl)ccc2c1CC[C@H]2c1ncc[nH]1	6%	/
COc1ccccc1NC(=O)C1=C(C)Nc2ncnn2C1c1ccc[nH]1 (stereo not drawn)	8.9µM*	5%
